# Source: PubChem
# Tau fibril FP = tau fibrillization inhibition (FP) | K18 P301L tau heparin fibrillization, Alexa594 FP, 6 h | AID 1468 | 280,000 tested, 0.39% active | P10636 | Potency, µM (highest dose often 57.7 µM), for the others: at the top dose activity, negative = inhibition, hits mostly inhibitors; active = well fitted curve in the direction sought with a large enough effect; inconclusive = small, poorly fitted or top-dose-only effect, or another doubt; inactive = no such curve, though single readings can be large; an effect the other way counts as inactive or inconclusive; note: potency is the fitted concentration of half-maximal effect; % is set by controls: 0 for no effect and ±100 for the full control effect; nearly all actives have a fitted effect of over 55% in size
# Target sequence (P10636 561-689 P618L limits assumed): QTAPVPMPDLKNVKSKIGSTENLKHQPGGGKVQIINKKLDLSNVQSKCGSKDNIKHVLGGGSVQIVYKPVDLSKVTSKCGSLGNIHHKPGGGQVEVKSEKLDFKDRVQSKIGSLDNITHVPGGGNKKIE
#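 FP of Alexa 594-tau after heparin (20 uM) induction. Substrate: human K18 P301L, 15 uM unlabeled, 0.24 uM labeled. Buffer 100 mM sodium acetate pH 7. 6 hr, 37 C.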
# Tau fibril ThT = inhibitors of human tau fibril formation, thioflavin T binding | P10636 | recombinant tau K18 P301L, heparin-induced fibrillization, ThT fluorescence | Potency, µM (highest dose often 57.4 µM), for the others: at the top dose activity, negative = inhibition, usual class: inhibitors | 270,000 tested, 2.1% active; active = well fitted curve in the direction sought with a large enough effect; inconclusive = small, poorly fitted or top-dose-only effect, or another doubt; inactive = no such curve, though single readings can be large; an effect the other way counts as inactive or inconclusive; note: potency is the fitted concentration of half-maximal effect; % is set by controls: 0 for no effect and ±100 for the full control effect; nearly all actives have a fitted effect of over 55% in size
#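 ThT emission at 510 nm, taken 1 hr after adding 30 uM dye, quantifies aggregates formed when 20 uM heparin acts on human tau K18 P301L for 6 hr at 37 C.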
# Sfp PPTase inh = inhibitors of Bacillus subtilis Sfp phosphopantetheinyl transferase. Q9F4F7. Potency, µM, for inactives: largest response in the series, negative = inhibition, actives largely listed as inhibitors. 310,000 tested, 3.5% active. Biochemical Sfp PPTase activity, qHTS; active = well fitted curve in the direction sought with a large enough effect; inconclusive = small, poorly fitted or top-dose-only effect, or another doubt; inactive = no such curve, though single readings can be large; an effect the other way counts as inactive or inconclusive;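 note: the enzyme is Sfp with the accession as filed and its product quenches rhodamine fluorescence; potency is the fitted concentration of half-maximal effect; 0% = enzyme reaction without inhibitor and -100% = no enzyme wells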
#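 Compounds were incubated with enzyme (final 15 nM) for 15 min at room temperature before substrate addition started the reaction. Fluorescence at 525 nm excitation, 598 nm emission was recorded immediately and after 30 minutes.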
# FBPA coupling cs = inhibits coupling enzyme system, counter-screen for aldolase hits. coupling enzyme system counterscreen, AmpLite Red fluorescence. activity change, negative = inhibition, % at 58.2 µM, hits read low. 290,000 tested, 0.67% active. AID 2472; in the data active = activity change below about -30%; note: % is set by controls: 0 for no effect and ±100 for the full control effect
#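 Activity here indicates interference with the coupling reaction, not aldolase inhibition. Compounds at 57.5 uM final met coupling enzymes for 10 min at RT; substrate and AmpLite Red detection followed, with a 525/598 nm fluorescence read after 20 min.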
# Tau fluor cs = counter-screen for tau fibril formation inhibitors; tau K18 P301L Alexa594 fluorescence, heparin fibrillization; 280,000 tested, 0.93% active; Potency, µM (highest dose often 57.7 µM), without a hit: at the highest dose activity change, negative = decrease; active = well fitted curve in the direction sought with a large enough effect; inconclusive = small, poorly fitted or top-dose-only effect, or another doubt; inactive = no such curve, though single readings can be large; an effect the other way counts as inactive or inconclusive; note: potency is the fitted concentration of half-maximal effect; % is set by controls: 0 for no effect and ±100 for the full control effect; nearly all actives have a fitted effect of over 55% in size
#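 Human tau K18 P301L (15 uM unlabeled, 0.24 uM Alexa 594-labeled) in 100 mM sodium acetate pH 7 with 20 uM heparin, 6 hr at 37 C. ThT 30 uM added, 1 hr ambient; Alexa 594 FP and total fluorescence read at 555/632 nm.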
# Casp1 catalase = inhibits human caspase-1 in catalase buffer, redox counter-screen. AID 888. 30 tested, under 10 active. caspase-1 Ac-WEHD-AFC fluorescence rate, catalase buffer. Potency, µM (top dose mostly 57.5 µM), for the others: at the top dose activity change, negative = inhibition, usual class: inhibitors. shares compounds with FBPA coupling cs
# Target sequence (P29466 120-297 limits assumed): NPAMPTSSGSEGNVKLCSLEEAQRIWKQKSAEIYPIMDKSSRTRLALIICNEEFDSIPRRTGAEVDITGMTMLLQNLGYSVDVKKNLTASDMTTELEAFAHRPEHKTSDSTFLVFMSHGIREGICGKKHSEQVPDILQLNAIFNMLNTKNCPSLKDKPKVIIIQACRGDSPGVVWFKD
# Target sequence (P29466 317-404 limits assumed): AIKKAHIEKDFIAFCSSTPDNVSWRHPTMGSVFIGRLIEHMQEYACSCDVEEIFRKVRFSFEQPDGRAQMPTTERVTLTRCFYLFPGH
# CASP1 inh CRC = confirmation of allosteric or competitive inhibitors of human caspase-1; shares compounds with FBPA coupling cs; purified caspase-1, fluorogenic substrate cleavage; Potency, µM (titrated, usually from 57.5 µM), for the others: top-dose activity change, negative = inhibition, most hits filed as inhibitors; 60 tested, 20% active
# CASP7 inh CRC = confirmation of allosteric or competitive inhibitors of human caspase-7 | Potency, µM (titrated, usually from 57.5 µM), for inactives: top-dose activity change, negative = inhibition, hits mostly inhibitors | 60 tested, under 10 active | shares compounds with FBPA coupling cs | recombinant caspase-7, fluorogenic substrate cleavage; active = well fitted inhibition curve with a large enough effect in the main read-out, with a control signal flat, not every such curve was filed as active; inconclusive = small, poorly fitted or top-dose-only effect, or a change in a side signal; inactive = no such curve, though single readings can be large or run the other way
# Casp7 cysteine = counter-screen for redox active caspase-7 inhibitors: cysteine buffer | shares compounds with FBPA coupling cs | caspase-7 enzyme with cysteine, fluorogenic substrate, redox counterscreen | Potency, µM (doses to about 57.5 µM), for the others: at the highest dose activity change, negative = inhibition, usual class: inhibitors | 60 tested, under 10 active | AID 908
# CASP7 redox cat = caspase-7 inhibition with catalase present. shares compounds with FBPA coupling cs. Caspase-7 Ac-DEVD-AFC fluorescence rate, catalase buffer. Potency, µM (titrated, usually from 57.5 µM), for the others: at the top dose activity, negative = inhibition, usual class: inhibitors. 30 tested, under 10 active. AID 909
# CASP1 redox cys = inhibits caspase-1 in cysteine buffer, redox counter-screen. shares compounds with FBPA coupling cs. recombinant caspase-1, fluorogenic substrate, cysteine buffer. Potency, µM (top dose mostly 57.5 µM), for the others: top-dose activity change, negative = inhibition, usual class: inhibitors. 60 tested, under 10 active
# Starred values were filed as active, the others as inactive; ? = inconclusive; nt = no result shown. A selection: hits, their analogues and other compounds. The true share with any hit is near 5.2%. Unless noted, calls come from the whole dose curve; as a rule, active = well fitted inhibition curve with a large enough effect in the main read-out, with a control signal flat; inconclusive = small, poorly fitted or top-dose-only effect, or a change in a side signal; inactive = no such curve, though single readings can be large or run the other way.
SMILES,Tau fibril FP,Tau fibril ThT,Sfp PPTase inh,FBPA coupling cs,Tau fluor cs,CASP1 inh CRC,CASP7 inh CRC,Casp7 cysteine,CASP1 redox cys,others
COc1cc2c(cc1O)C[C@H]1c3c(cc(OC)c(O)c3-2)CCN1C,?,14µM*,-32%,-12,?,32µM*,-68%,-4%,-5%,
COc1cc2c(cc1OC)-c1c(OC)c(OC)c(C=O)c3c1[C@H](C2)N(C)CC3,?,22µM*,-8%,-22,?,?,-17%,-4%,?,
CCn1nc(-c2ccccc2)nc2c(=O)n(C)c(=O)nc1-2,?,16µM*,22%,-61*,-10%,1µM*,1.6µM*,-3%,-20%,Casp1 catalase=0.79µM*;CASP7 redox cat=?
N=C1/C(=C/c2ccc(OC(=O)c3ccco3)cc2)C(=O)N=C2SC=CN12,2%,?,15%,-2,-14%,nt,nt,nt,nt,
COC(=O)C12CC3=CCC4C(=O)N(c5ccccc5)C(=O)C4C3Cc3ccccc3[C@@H]1CNC2=O (some centres undefined),-3%,-1%,-15%,-1,-5%,nt,nt,nt,nt,
CCCOC(=O)c1c(C)oc2c1cc(NS(=O)(=O)c1ccc(OCC)cc1)c1ccccc12,?,1%,nt,nt,-30%,nt,nt,nt,nt,
